The results in this text go back to PubChem BioAssay.

Where “and” joins values, the source holds several entries; their conditions need not be identical. Equal values may be shown once. Some structures have more than one record in an assay (separate samples or runs), and their calls can disagree. Calls of active or inactive are those of the source.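 How the source made its calls: active means normalized viability below 100% at a tested concentration; inactive means the rest.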

A short description of the first assay: ovarian cancer cell viability with rucaparib, profiling panel, oncology-focused library, rucaparib conditional (AID 1508598). The note with it: patient-derived ovarian cancer cells, CellTiter-Glo viability, 144 h; at 0.000305 µM; OCI-P5x cells; without rucaparib; stronger effect = lower value. Background: In ATP-based viability assays light output follows the ATP content of the culture.
For the molecule `S=c1nc[nH]c2nc[nH]c12`, the viability (in general, a read-out of living cells in per cent, often relative to untreated cells) was 92.1% (active).
Same read-out and setting: under `CC1=C(/C=C/C(C)=C/C=C/C(C)=C/C(=O)O)C(C)(C)CCC1` stands 120% (inactive); under `O=c1[nH]cnc2[nH]ncc12`, 127% (inactive).
Consider `O=C1c2c(O)ccc(O)c2C(=O)c2c(NCCNCCO)ccc(NCCNCCO)c21`, for which the viability is 100% (inactive) and 94.2% (active).
Turning to `CC(C)C(=O)Nc1ccc([N+](=O)[O-])c(C(F)(F)F)c1`, the viability was 103% (inactive).

Still in this assay, the particulars now being: patient-derived ovarian cancer cells, CellTiter-Glo viability, 144 h; at 0.00122 µM; OCI-C5x cells; with rucaparib 10 µM; stronger effect = lower value; 100% = cells with rucaparib alone.
For the molecule `S=c1nc[nH]c2nc[nH]c12`, the viability was 110% (inactive).
With `CC1=C(/C=C/C(C)=C/C=C/C(C)=C/C(=O)O)C(C)(C)CCC1`, the viability is 106% (inactive).
With `O=c1[nH]cnc2[nH]ncc12`, the viability is 124% (inactive).
`O=C1c2c(O)ccc(O)c2C(=O)c2c(NCCNCCO)ccc(NCCNCCO)c21`: the viability is 114% (inactive) and 109% (inactive).
Same read-out and setting: the figure for `CC(C)C(=O)Nc1ccc([N+](=O)[O-])c(C(F)(F)F)c1` is 114% (inactive).

The assay is the same for the next values; noted with them: patient-derived ovarian cancer cells, CellTiter-Glo viability, 144 h; at 0.00122 µM; OCI-C5x cells; without rucaparib; stronger effect = lower value.
`S=c1nc[nH]c2nc[nH]c12`: the viability was 105% (inactive).
Same read-out and setting: under `CC1=C(/C=C/C(C)=C/C=C/C(C)=C/C(=O)O)C(C)(C)CCC1` stands 121% (inactive); under `O=c1[nH]cnc2[nH]ncc12`, 130% (inactive).
For the molecule `O=C1c2c(O)ccc(O)c2C(=O)c2c(NCCNCCO)ccc(NCCNCCO)c21`, the viability was 117% (inactive) and 115% (inactive).
The same measure, in the same setting: under `CC(C)C(=O)Nc1ccc([N+](=O)[O-])c(C(F)(F)F)c1` stands 115% (inactive).

The assay is the same for the next values; noted with them: patient-derived ovarian cancer cells, CellTiter-Glo viability, 144 h; at 0.00122 µM; OCI-P5x cells; with rucaparib 20 µM; stronger effect = lower value; 100% = cells with rucaparib alone.
Consider `S=c1nc[nH]c2nc[nH]c12`, for which the viability is 98.4% (active).
Still for that read-out and setting: the figure for `CC1=C(/C=C/C(C)=C/C=C/C(C)=C/C(=O)O)C(C)(C)CCC1` is 105% (inactive); for `O=c1[nH]cnc2[nH]ncc12` it is 105% (inactive); for `O=C1c2c(O)ccc(O)c2C(=O)c2c(NCCNCCO)ccc(NCCNCCO)c21` it is 98.9% (active) and 93.9% (active).
As for `CC(C)C(=O)Nc1ccc([N+](=O)[O-])c(C(F)(F)F)c1`, the viability is 98.6% (active).

Still in this assay, the particulars now being: patient-derived ovarian cancer cells, CellTiter-Glo viability, 144 h; at 0.00122 µM; OCI-P5x cells; without rucaparib; stronger effect = lower value.
`S=c1nc[nH]c2nc[nH]c12`: the viability was 94.6% (active).
For `CC1=C(/C=C/C(C)=C/C=C/C(C)=C/C(=O)O)C(C)(C)CCC1`, the viability was 119% (inactive).
Same read-out and setting: the figure for `O=c1[nH]cnc2[nH]ncc12` is 118% (inactive); for `O=C1c2c(O)ccc(O)c2C(=O)c2c(NCCNCCO)ccc(NCCNCCO)c21` it is 109% (inactive) and 96.8% (active); for `CC(C)C(=O)Nc1ccc([N+](=O)[O-])c(C(F)(F)F)c1` it is 104% (inactive).
